The values that follow come from PubChem BioAssay (NCI).

This is part of a sample that, as a whole, favours compounds with a hit. Of some 79,000 tested, about 15% had one in any assay. Unmarked numbers belong to inactive results. Activity calls are given as the source filed them. No stated cut-off is given here; in the data, active means growth inhibition above about 70%; inactive means the rest.

Assay [1] in a line: NCI Yeast Anticancer Drug Screen. Data for the rad50 strain (AID 155).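 Further: 0% = growth of vehicle-only cultures of the same strain.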 The settings on record: S. cerevisiae rad50 strain growth inhibition; at 50.0 µM; stronger effect = higher value. In outline: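 Cells are treated with compound, grown, and their growth is then scored against vehicle-only cultures of the same repair-deficient yeast strain.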
A short description of assay [2]: NCI Yeast Anticancer Drug Screen. Data for the mec2-1 strain (AID 157). The settings on record: S. cerevisiae mec2-1 strain, at 50.0 µM, stronger effect = higher value. In outline:
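Strain: mec2-1 (DNA repair/cell cycle alteration). Compound exposure, then growth measured; inhibition expressed relative to vehicle.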

Assay [3] can be described thus: NCI Yeast Anticancer Drug Screen. Data for the sgs1 mgt1 strain (AID 161).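 Further: 0% = growth of cultures given vehicle only.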 The conditions noted are these: S. cerevisiae sgs1 mgt1 strain, at 50.0 µM, stronger effect = higher value. Put shortly:
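Read-out: growth inhibition vs vehicle controls. Cells: mutant yeast strain deficient in DNA damage repair.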

Assay [4] is described as follows: NCI Yeast Anticancer Drug Screen. Data for the cln2 rad14 strain (AID 165).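 Further: 0% = growth equal to vehicle treated cultures.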 The conditions noted are these: S. cerevisiae cln2 rad14 strain, at 50.0 µM, stronger effect = higher value. In outline:
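Compounds are applied to the cln2 rad14 yeast strain, and growth is then compared with that of vehicle-treated cultures to give inhibition.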

The nature of assay [5]: NCI Yeast Anticancer Drug Screen. Data for the bub3 strain (AID 167). The settings on record: S. cerevisiae bub3 mutant strain, at 50.0 µM, stronger effect = higher value. Put shortly:
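Part of a panel of yeast mutants defective in DNA damage repair or cell cycle regulation. Each strain is grown with compound, and inhibition is calculated relative to solvent-treated cultures.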

Assay [6] is described as follows: NCI Yeast Anticancer Drug Screen. Data for the mlh1 rad18 strain (AID 175). The settings on record: S. cerevisiae mlh1 rad18 strain growth inhibition; at 50.0 µM; stronger effect = higher value. Put shortly:
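Read-out is yeast growth inhibition, calculated against vehicle-only controls. The compound was applied to a strain engineered with DNA damage repair alterations.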

Turning to `COC(=O)[C@H]1[C@@H](O)[C@@]2(O)c3c(OC)cc(OC)cc3O[C@@]2(c2ccc3c(c2)OCO3)[C@@H]1c1ccccc1`, the growth inhibition in assay [1] is 89% (active); in assay [2], 92.5% (active); in assay [3], 91% (active); in assay [4] it was 90.2% (active); in assay [5], 88.2% (active); in assay [6] it was 92.2% (active).
Consider `C#CCC1(OC(N)=O)CCCCC1`, for which the growth inhibition is 19.2% in assay [1]; 14.8% in assay [2]; -1.35% in assay [3]; -38.2% in assay [4]; 3.65% in assay [5]; -16.6% in assay [6].
Regarding `O=c1nc2n(CCN(CCCl)CCCl)c3cc(Cl)c(Cl)cc3nc-2c(=O)[nH]1`, the growth inhibition in assay [1] was 38%; in assay [2], -1.65%; in assay [3], 45%; in assay [4], 34.6%; in assay [5], 3.65%; in assay [6], 26.4%.
On to `COCCOC(=O)CCl`, for which the growth inhibition is -4.35% in assay [1]; 0.4% in assay [2]; 10.9% in assay [3]; 0.45% in assay [4]; -0.7% in assay [5]; 25.5% in assay [6].
As for `CC(C)(OOC(C)(C)c1ccccc1)c1ccccc1`, the growth inhibition is -13.1% in assay [1]; -16% in assay [2]; 4.6% in assay [3]; -40.9% in assay [4]; 6.05% in assay [5]; -8.95% in assay [6].
As to `CC(C)OC(N)=O`, the growth inhibition was -2.35% in assay [1]; -24.9% in assay [2]; 29.2% in assay [3]; 13.6% in assay [4]; -21% in assay [5]; -6.85% in assay [6].
On to `CN1CCN(Cc2ccccc2)C(C#N)C1` (stereo not given), for which the growth inhibition in assay [1] is -2.6%; in assay [2], -8.75%; in assay [3], -0.35%; in assay [4], -25.9%; in assay [5], -17.4%; in assay [6], -11.7%.
`c1ccc(C2=NC(c3ccccc3)N3CC23c2ccccc2)cc1` (stereo not given): the growth inhibition was 12.8% in assay [1]; 15.2% in assay [2]; 5.05% in assay [3]; -7.6% in assay [4]; 15.2% in assay [5]; 24.4% in assay [6].
For `COc1ccc(CC(N)c2ccccc2)cc1OC` (stereo not given), the growth inhibition in assay [1] is -15.3%; in assay [2], 23.9%; in assay [3], -8.85%; in assay [4], -21.1%; in assay [5], -1.55%; in assay [6], -29.1%.
For the compound `Brc1ccc(NP(Br)(c2ccccc2)(c2ccccc2)c2ccccc2)cc1`, the growth inhibition is 52.8% in assay [1]; 5.6% in assay [2]; 58% in assay [3]; 11.8% in assay [4]; 11.9% in assay [5]; 20.1% in assay [6].
Take `NC(=O)c1ccc(NN=O)nc1`: the growth inhibition in assay [1] is -10.4%; in assay [2], 0.9%; in assay [3] it was 1.1%; in assay [4], -9.85%; in assay [5], -2.85%; in assay [6] it was -2.5%.
In the case of `CCCCC(CC)C(=O)O.[Sn]` (stereo not given), the growth inhibition in assay [1] is -20.5%; in assay [2], -9.1%; in assay [3] it was -10.3%; in assay [4], -10.4%; in assay [5], -20.9%; in assay [6], -15.8%.
On to `CCOc1ccc2c(N/N=C/c3ccc(N(CCCl)CCCl)cc3)cc(C)nc2c1`, for which the growth inhibition was 96.3% (active) in assay [1]; 97.6% (active) in assay [2]; 97.3% (active) in assay [3]; 97.8% (active) in assay [4]; 95.7% (active) in assay [5]; 96.3% (active) in assay [6].
Take `CCC(=O)C1(c2ccccc2)CCN(C)CC1`: the growth inhibition in assay [1] was -20.7%; in assay [2], -35.7%; in assay [3] it was 12.8%; in assay [4] it was -16.5%; in assay [5], -12.9%; in assay [6], 6.7%.
On to `Brc1ccc2nncc(N3CC3)c2c1`, for which the growth inhibition is -13.2% in assay [1]; -16.6% in assay [2]; 4.55% in assay [3]; 8.5% in assay [4]; -9.3% in assay [5]; -20.6% in assay [6].
With `CN1CCC(C(O)(c2ccccc2)c2ccccc2)CC1`, the growth inhibition in assay [1] was -1.95%; in assay [2], -11.3%; in assay [3], 12.3%; in assay [4], -39.1%; in assay [5], -6.45%; in assay [6] it was -25.4%.
For the compound `CN(C)C(=O)Sc1ccc(S(=O)(=O)F)c(Cl)c1Cl`, the growth inhibition in assay [1] is 26.4%; in assay [2], 13.3%; in assay [3], 31.1%; in assay [4], 21.9%; in assay [5], 3.25%; in assay [6], 24.6%.
For `Clc1ccc(C2ON2c2ccccc2)cc1` (stereo not given) (tested in a mixture with another compound), the growth inhibition is 3.1% in assay [1]; 14.6% in assay [2]; 16.2% in assay [3]; 4.45% in assay [4]; -8.4% in assay [5]; 18.2% in assay [6].
For the compound `C[n+]1ccccc1-c1ccc[n+](CCCC[n+]2cccc(-c3cccc[n+]3C)c2)c1`, the growth inhibition in assay [1] is -8.5%; in assay [2], -1.8%; in assay [3], -7.5%; in assay [4], -25.6%; in assay [5], -8.65%; in assay [6] it was 20%.
As to `COC(=O)c1ccccc1NP(=O)(O)Oc1ccccc1` (tested in a mixture with another compound), the growth inhibition in assay [1] was 9.7%; in assay [2], -4.05%; in assay [3], 11.5%; in assay [4] it was -32.5%; in assay [5], -2.7%; in assay [6] it was -11.9%.
